Laboratory results: PubChem BioAssay (Tox21)
Several values for one entry are separate records, joined by “and”; a condition that tells them apart may be missing. Identical values can stand only once. Records with an inconclusive call do not appear. Where a call stands in place of a potency, no number is given. Activity calls are given as the source filed them. The call rests on the fitted dose curve; in most records, active means well fitted cell-killing curve with a large enough effect in the repeat runs; inconclusive means weak or mixed curves, or effect the other way; inactive means no such curve, though single readings can be large or run the other way.

Assay: qHTS assay to identify small molecule antagonists of the retinoid-related orphan receptor gamma (ROR-gamma) signaling pathway - cell viability counter screen (AID 1159520); further: nearly all actives have a fitted effect of over 50% in size
Conditions: Tet-on RORgamma CHO cells viability, ATP luminescence, 16 h; series mostly up to 92.4 µM
Source text: U.S. Tox21 Program National Center for Advancing Translational Sciences [NCATS] NIH Chemical Genomics Center [NCGC] U.S. Environmental Protection Agency [EPA] National Institutes of Environmental Health Sciences [NIEHS] National Toxicology Program [NTP] U.S. Food and Drug Administration [FDA] Tox21 Assay Overview: Nuclear steroid hormone receptors are involved in many biological processes including inflammatory responses, cell proliferation, and apoptosis. Environmental factors or compounds disrupting these nuclear receptor pathways and gene expression may promote susceptibility to immunotoxicants and autoimmune diseases. One important group of these expression factors are the retinoid-related orphan receptors. To assess compounds that may interfere with the retinoid-related orphan receptor gamma (ROR-gamma) transcription factor, a cell-based luciferase assay was used. The CHO cell-based assay utilizes a TET-inducible ROR expression factor and ROR response element-LUC reporter gene. Reporter gene activity was induced using Doxycycline Hyclate and measured after 16 hr incubation. Tet-on ROR gamma CHO cells were used to screen against the Tox21 10K compound library for cytotoxicity by measuring the viability of the cells based on the quantitation of the ATP.
Tox21 Assay Protocol Summary: Tet-on ROR gamma CHO cells were dispensed at 1,000 cells in 4 uL of culture medium per well into white wall/solid bottom 1536-well plates using a Multidrop Combi (Thermo Scientific, Waltham, MA) dispenser. Following incubation at 37 C and 5% CO2 for 4 hr, 23 nL of compounds dissolved in DMSO, positive controls or DMSO only were transferred by a Pintool station (Kalypsys, San Diego, CA) and after 2 hr incubation at 37 C, one ul of 1 uM (final concentration) of Doxycycline Hyclate was added to all the wells by using a Flying Reagent Dispenser (FRD) (Aurora Discovery, San Diego, CA). After 16 hr incubation at 37 C and 5% CO2, 5 uL of CellTiter-Glo reagent (Promega Corporation, Madison, WI) was added to each assay plate using FRD. After 30 min incubation at room temperature, luminescence was quantified on a ViewLux plate reader (Perkin Elmer, Waltham, MA).
Potency means the concentration at half of the fitted maximal effect.

Row | SMILES | Potency
1 | O=C=Nc1ccc(Cc2ccc(N=C=O)cc2)cc1 | inactive
2 | O=C(COc1ccc(Cl)cc1)N1CCN(Cc2ccc3c(c2)OCO3)CC1 | inactive
3 | CCC(C)CO (stereo not given) | inactive
4 | O=C(/C=C/c1ccccc1)OCc1ccccc1 | inactive
5 | Cc1cccc([N+](=O)[O-])c1C | inactive
6 | CN(C)C(=N)N=C(N)N | inactive
7 | Nc1ccc(Nc2ccccc2)cc1 | inactive
8 | O=Cc1ccccc1O | inactive
9 | O=C(c1ccccc1)c1ccccc1O | inactive
10 | O=C(/C=C/C=C/c1ccc2c(c1)OCO2)N1CCCCC1 | inactive
11 | C/C=C/C(=O)O | inactive
12 | CCC(C)OC(=O)c1ccc(O)cc1 (stereo not given) | inactive
13 | CCCCC(CC)COCC1CO1 (stereo not given) | inactive
14 | Cc1ccc2c(n1)Oc1ccc(C(C)C(=O)OCC(=O)N(C)C)cc1C2 (stereo not given) | inactive
15 | CCCCOCCOCCO | inactive
16 | Brc1cc(Oc2cc(Br)c(Br)c(Br)c2Br)c(Br)c(Br)c1Br | inactive
17 | C=C(C)C1CC=C(C)CC1 (stereo not given) | inactive
18 | O=C(OCc1ccccc1)c1ccccc1O | inactive
19 | Nc1ncn([C@@H]2O[C@H](CO)[C@@H](O)[C@H]2O)c(=O)n1 | 3.44 µM (active) and 4.22 µM (active)
20 | c1ccncc1 | inactive

Row | SMILES | Potency
21 | CC(=O)CC/C=C(\C)CCC=C(C)C | inactive
22 | Cc1ccc(C)c(O)c1C | inactive
23 | CCCCNS(=O)(=O)c1ccccc1 | inactive
24 | c1cc(N(CC2CO2)CC2CO2)ccc1OCC1CO1 (stereo not given) | inactive
25 | CCCCC(CC)COP(=O)(OCC(CC)CCCC)OCC(CC)CCCC (stereo not given) | inactive
26 | CC(C)=CCCC(C)CCO (stereo not given) | inactive
27 | C=CC(C)(CCC=C(C)C)OC(C)=O (stereo not given) | inactive
28 | CCCCOCCOCCOCCO | inactive
29 | NNc1ccc(C(=O)O)cc1 | inactive
30 | OC1CCCCCCCCCCC1 | inactive
31 | CC(=O)Oc1ccccc1C(=O)Nc1ncc([N+](=O)[O-])s1 | 3.93 µM (active) and 5.31 µM (active)
32 | COC(=O)Nc1nc2ccc(S(=O)c3ccccc3)cc2[nH]1 (stereo not given) | inactive
33 | Nc1ccc(S(=O)(=O)Nc2cnc3ccccc3n2)cc1 | inactive
34 | CC(C)CC(C)(O)C#CC(C)(O)CC(C)C (stereo not given) | inactive
35 | OCCO | inactive
36 | c1cc(-c2ccncc2)ccn1 | inactive
37 | O=P(O)(O)O | inactive
38 | COC(=O)c1ccccc1 | inactive
39 | CC(CCC(=O)O)(c1ccc(O)cc1)c1ccc(O)cc1 | inactive
40 | c1ccc2sc(SSN3CCOCC3)nc2c1 | 27.3 µM (active)
